From PubChem BioAssay (NCATS) come the findings set out here.

A number with no mark means an inactive call. Calls follow the shape of the dose curve; as a rule, active = well fitted curve in the direction sought with a large enough effect; inactive = no such curve, though single readings can be large or run the other way.

This assay can be described thus: qHTS for small molecule inhibitors of Yes1 kinase: Counter Assay (AID 686950).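 Also: no kinase present so only ADP-Glo detection of a fixed ADP amount is tested; luminescence from ADP-Glo reporting ADP in a fixed ATP and ADP mixture; 0% = DMSO wells with ATP plus ADP and -100% = ATP-only wells without ADP.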 The note with it: series mostly up to 76.9 µM; activity change, negative = inhibition: at the top concentration. Summed up: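 Luminescence read-out from ADP-Glo quantifies a fixed ADP amount (0.02 mM ADP with 0.08 mM ATP) after 60 min at room temperature; signal is normalized between DMSO wells with ATP/ADP and with 0.1 mM ATP alone.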
On the technique in general: Quantitative high-throughput screening tests each substance at several concentrations.
With `O=C(Nc1n[nH]c2nnc(-c3cccnc3)cc12)C1CC1`, the “activity change, negative = inhibition” value was 7.05%. With `Nc1nccc(-c2c(-c3ccc(F)cc3)nn3cc(C(F)(F)F)ccc23)n1`, the “activity change, negative = inhibition” value was 4.35%. `COc1ccc2cc(-c3c(-c4ccncc4)nc(-c4ccc(S(C)=O)cc4)n3C)ccc2c1` (stereo not given): the “activity change, negative = inhibition” value was -0.218%. Regarding `Fc1cccc(COc2ccc(Nc3ncnc4sc(-c5cccs5)cc34)cc2Cl)c1`, the “activity change, negative = inhibition” value is 1.37%. As to `Fc1ccc(-c2ncn(C3CCNCC3)c2-c2ccnc(Oc3cccc(F)c3)n2)cc1`, the “activity change, negative = inhibition” value is -3.48%.

`Fc1cccc(COc2ccc(Nc3ncnc4sc(-c5ccco5)cc34)cc2Cl)c1`: the “activity change, negative = inhibition” value was 5.88%. `NC(=O)c1cc(-c2ccc(F)cc2)cc(-c2ccncc2)c1N`: the “activity change, negative = inhibition” value was 2.71%.

Take `CC(=O)Nc1cccc(C#Cc2cncnc2Nc2ccc(OCc3cccc(F)c3)c(Cl)c2)c1`: the “activity change, negative = inhibition” value is 3.72%. The value for `CCCN1CCCC(c2ccc(Nc3nc(Nc4cc(F)ccc4C(N)=O)c4cc[nH]c4n3)c(OC)c2)C1` (stereo not given) was 251%. Take `CCCN1CCC(Oc2cc(Nc3nc(Nc4cccc(F)c4C(N)=O)c4cc[nH]c4n3)c(OC)cc2Cl)CC1`: the “activity change, negative = inhibition” value was 1.1%.

For `O=C(OC1CNC(C#Cc2cc3ncnc(Nc4ccc5c(ccn5Cc5cc(F)ccc5F)c4)c3s2)C1)N1CCOCC1` (stereo not given), the “activity change, negative = inhibition” value was -3.15%.

Turning to `O=C(Nc1ccc(Oc2ccc3nc(NC(=O)c4ccccc4)[nH]c3c2)cc1)Nc1cc(C(F)(F)F)ccc1F`, the “activity change, negative = inhibition” value is 6.88%. For the molecule `Fc1ccc(-c2ncn(C3CCNCC3)c2-c2ccnc(Oc3ccc(Cl)cc3)n2)cc1`, the “activity change, negative = inhibition” value was -4.64%.

For the molecule `COc1ccc2ncn(-c3cc(OC(C)c4ccccc4Cl)c(C(N)=O)s3)c2c1` (stereo not given), the “activity change, negative = inhibition” value is 6.21%.

For the molecule `Nc1ccc(C#Cc2cncnc2Nc2ccc(OCc3cccc(F)c3)c(Cl)c2)cc1`, the “activity change, negative = inhibition” value was 2.24%. As to `COc1cccc(COc2cc(-n3cnc4ccccc43)sc2C(N)=O)c1`, the “activity change, negative = inhibition” value was -3.88%. The value for `Fc1ccc(-c2ncn(C3CCNCC3)c2-c2ccnc(Oc3ccc4c(c3)OCO4)n2)cc1` was -0.463%; that for `COc1c(C(N)=O)cc(-c2ccc(Cl)cc2)cc1-c1ccc(S(N)(=O)=O)cc1` was -3.56%. Consider `CCn1c(-c2nonc2N)nc2cncc(C(=O)N3CCC(N)C3)c21` (stereo not given), for which the “activity change, negative = inhibition” value was 5.7%. In the case of `Cc1cccc(Nc2ncc(-c3ccccc3)o2)c1`, the “activity change, negative = inhibition” value was -3.11%. As for `Fc1ccc(-c2ncn(CCCN3CCOCC3)c2-c2ccncc2)cc1`, the “activity change, negative = inhibition” value is -2.87%. On to `Fc1ccc(Oc2nccc(-c3c(-c4ccc(F)cc4)ncn3C3CCNCC3)n2)cc1`, for which the “activity change, negative = inhibition” value was -2.18%. The value for `CS(=O)(=O)CCNCc1nc(-c2ccc3ncnc(Nc4ccc(OCc5cccc(C(F)(F)F)c5)cc4)c3c2)cs1` was 3.91%; that for `NS(=O)(=O)c1ccc(N=Nc2c(O)[nH]c3ccc(C(=O)NCCc4cnc[nH]4)cc23)cc1` was 7.42%. Next, `CC(Oc1cc(-n2cnc3ccc(OCC(O)CO)cc32)sc1C(N)=O)c1ccccc1Cl` (stereo not given): -0.118%; `Clc1ccc(-c2nn3ncccc3c2-c2ccnc(Nc3ccccc3)n2)cc1`: -0.964%; `CNC(=O)c1cccc(C#Cc2cncnc2Nc2ccc(OCc3cccc(F)c3)c(Cl)c2)c1`: 1.17%. As to `FC(F)(F)c1ccc(-c2nn3ncccc3c2-c2ccnc(Nc3ccc4c(c3)OCCO4)n2)cc1`, the “activity change, negative = inhibition” value is -2.33%. As for `CNC(=O)c1cncc(C=Cc2ccccc2C)c1`, the “activity change, negative = inhibition” value was 5%.

For the molecule `c1cnn2ncc(-c3ccnc(NCCCN4CCOCC4)n3)c2c1`, the “activity change, negative = inhibition” value is 1.83%. In the case of `Cc1cccc2c(N=Nc3ccc(S(N)(=O)=O)cc3)c(O)[nH]c12`, the “activity change, negative = inhibition” value was 0.144%. Take `COc1cc(N2CCN(C(C)C)CC2)ccc1Nc1nc(Nc2cccc3ncccc23)c2cc[nH]c2n1`: the “activity change, negative = inhibition” value is 3.26%. With `NS(=O)(=O)c1ccc(N=Nc2c(=O)[nH]c3ccc4[nH]cccc4c23)cc1`, the “activity change, negative = inhibition” value was -4.38%.

Consider `CN(C)CCCNc1nccc(-c2c(-c3ccc(F)cc3)nn3cc(C(F)(F)F)ccc23)n1`, for which the “activity change, negative = inhibition” value was -1.16%.

Consider `COc1ccc2ncn(-c3cc(OC(C)c4ccccc4C(F)(F)F)c(C(N)=O)s3)c2c1` (stereo not given), for which the “activity change, negative = inhibition” value was 8.53%.

On to `CN1CCN(CCCNc2nc3ccc(Oc4ccc(NC(=O)Nc5cc(C(F)(F)F)ccc5F)cc4)cc3[nH]2)CC1`, for which the “activity change, negative = inhibition” value is -0.657%. With `c1ccc(Nc2ncc(-c3ccccc3)o2)cc1`, the “activity change, negative = inhibition” value was -2.5%. For the molecule `CCn1c(-c2nonc2N)nc2c(N3CCCC3)nccc21`, the “activity change, negative = inhibition” value is 6.64%.

On to `COc1cccc(-n2ncc3c(NN=Cc4ccc(C)cc4)ncnc32)c1`, for which the “activity change, negative = inhibition” value was 0.204%. In the case of `CNC(=O)c1cc(-c2ccc(F)cc2)cc(-c2ccc(S(=O)(=O)N3CCCC3)cc2)c1N`, the “activity change, negative = inhibition” value is 7.82%.
